Results from PubChem BioAssay (NCATS).
Values joined by “and” are separate entries in the source; they are usually repeats but may differ in a detail not shown here. Equal entries are not always repeated. Records with an inconclusive call do not appear. Active and inactive are the calls of the source. Calls follow the shape of the dose curve; as a rule, active = well fitted curve in the direction sought with a large enough effect; inconclusive = small, poorly fitted or top-dose-only effect, or another doubt; inactive = no such curve, though single readings can be large; an effect the other way counts as inactive or inconclusive.

Columns and labels:
[1] = qHTS of pediatric cancer cell lines to identify multiple opportunities for drug repurposing: Primary screen for A673 cells (AID 1347092); details: A673 Ewing sarcoma viability, CellTiter-Glo ATP luminescence, 48 h; series mostly up to 46 µM; also: nearly all actives have a fitted effect of over 45% in size; also: potency is read from the fitted curve at half-maximal effect
How it was run: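 Luminescence from CellTiter-Glo, taken after 15 min at room temperature, served as the proxy for metabolically active cells following 48 h treatment. Both potency and efficacy were taken from curves fitted to the titration data.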

[2] = qHTS of pediatric cancer cell lines to identify multiple opportunities for drug repurposing: Primary screen for SK-N-MC cells (AID 1347093); details: SK-N-MC viability, CellTiter-Glo luminescence, 48 h; series mostly up to 46 µM; also: potency is read from the fitted curve at half-maximal effect
How it was run: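 Metabolically active cells were quantified by ATP-dependent luminescence (CellTiter-Glo, 15 min at room temperature) following 48 h treatment. Cells had been plated at 500-1,000 per well and settled for 5 h beforehand.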

[3] = qHTS of pediatric cancer cell lines to identify multiple opportunities for drug repurposing: Primary screen for U-2 OS cells (AID 1347096); details: U-2 OS viability, CellTiter-Glo luminescence, 48 h; series mostly up to 46 µM; also: nearly all actives have a fitted effect of over 50% in size; also: potency is read from the fitted curve at half-maximal effect
How it was run: (§1)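 Viability after 48 h compound treatment at 37C, 500-1,000 cells/well, read as ATP luminescence with CellTiter-Glo. Primary screens used 11-point (MIPE, 0.78 nM-46 µM) or 8-point (NPC, 0.59 nM-46 µM) final concentrations; follow-up screens used 11-point dilutions.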

[4] = qHTS of pediatric cancer cell lines to identify multiple opportunities for drug repurposing: Primary screen for Saos-2 cells (AID 1347097); details: Saos-2 viability, CellTiter-Glo ATP luminescence, 48 h; series mostly up to 46 µM; also: nearly all actives have a fitted effect of over 40% in size; also: potency is read from the fitted curve at half-maximal effect
How it was run: (§2)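 Readout: CellTiter-Glo luminescence, 48 h treatment. Controls DMSO (neutral) and bortezomib 2.3 µM final (positive). Potency and efficacy taken from primary-screen concentration-response curves.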

[5] = qHTS of pediatric cancer cell lines to identify multiple opportunities for drug repurposing: Primary screen for SK-N-SH cells (AID 1347098); details: SK-N-SH viability, CellTiter-Glo luminescence, 48 h; series mostly up to 57 µM; also: nearly all actives have a fitted effect of over 65% in size; also: potency is read from the fitted curve at half-maximal effect
How it was run: (§3)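 Cells (500-1,000/well) rested 5 h, then received compounds for 48 h; metabolically active cells were measured by CellTiter-Glo luminescence. Final concentrations spanned up to 46 µM (MIPE, 11-point) or 0.59 nM-46 µM (NPC, 8-point) in primary screens, 11-point in follow-ups.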

[6] = qHTS of pediatric cancer cell lines to identify multiple opportunities for drug repurposing: Primary screen for LAN-5 cells (AID 1347100); details: LAN-5 neuroblastoma viability, CellTiter-Glo luminescence, 48 h; series mostly up to 46 µM; also: potency is read from the fitted curve at half-maximal effect
How it was run: as §1

[7] = qHTS of pediatric cancer cell lines to identify multiple opportunities for drug repurposing: Primary screen for BT-12 cells (AID 1347101); details: BT-12 viability, CellTiter-Glo luminescence, 48 h; series mostly up to 57.3 µM; also: nearly all actives have a fitted effect of over 25% in size; also: potency is read from the fitted curve at half-maximal effect
How it was run: as §3

[8] = qHTS of pediatric cancer cell lines to identify multiple opportunities for drug repurposing: Primary screen for Rh18 cells (AID 1347102); details: Rh18 rhabdomyosarcoma viability, CellTiter-Glo luminescence, 48 h; series mostly up to 46 µM; also: nearly all actives have a fitted effect of over 65% in size; also: potency is read from the fitted curve at half-maximal effect
How it was run: as §1

[9] = qHTS of pediatric cancer cell lines to identify multiple opportunities for drug repurposing: Primary screen for OHS-50 cells (AID 1347103); details: OHS-50 osteosarcoma viability, CellTiter-Glo luminescence, 48 h; series mostly up to 57.3 µM; also: nearly all actives have a fitted effect of over 40% in size; also: potency is read from the fitted curve at half-maximal effect
How it was run: as §3

[10] = qHTS of pediatric cancer cell lines to identify multiple opportunities for drug repurposing: Primary screen for RD cells (AID 1347104); details: RD rhabdomyosarcoma viability, CellTiter-Glo luminescence, 48 h; series mostly up to 46 µM; also: nearly all actives have a fitted effect of over 55% in size; also: potency is read from the fitted curve at half-maximal effect
How it was run: as §2

[11] = qHTS of pediatric cancer cell lines to identify multiple opportunities for drug repurposing: Primary screen for MG 63 (6-TG R) cells (AID 1347105); details: MG 63 (6-TG R) viability, CellTiter-Glo, 48 h; series mostly up to 46 µM; also: nearly all actives have a fitted effect of over 50% in size; also: potency is read from the fitted curve at half-maximal effect
How it was run: as §2

[12] = qHTS of pediatric cancer cell lines to identify multiple opportunities for drug repurposing: Primary screen for control Hh wild type fibroblast cells (AID 1347106); details: Hh wild-type fibroblast viability, CellTiter-Glo luminescence, 48 h; series mostly up to 46 µM;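 also: a drop in luminescence marks cytotoxicity and a rise apparent proliferation; nearly all actives have a fitted effect of over 55% in size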
How it was run: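 Cells (500-1,000/well) in growth media were settled 5 h at 37 degrees C, then given compounds for 48 h. Viability was read as CellTiter-Glo luminescence. Primary runs used MIPE at 11 points (0.78 nM-46 µM) and NPC at 8 points (0.59 nM-46 µM); follow-ups used 11 points.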

[13] = qHTS of pediatric cancer cell lines to identify multiple opportunities for drug repurposing: Primary screen for Rh30 cells (AID 1347107); details: Rh30 rhabdomyosarcoma viability, CellTiter-Glo luminescence, 48 h; series mostly up to 46 µM; also: nearly all actives have a fitted effect of over 75% in size
How it was run: as §1

[14] = qHTS of pediatric cancer cell lines to identify multiple opportunities for drug repurposing: Primary screen for Rh41 cells (AID 1347108); details: Rh41 rhabdomyosarcoma viability, CellTiter-Glo luminescence, 48 h; series mostly up to 46 µM; also: nearly all actives have a fitted effect of over 70% in size; also: potency is read from the fitted curve at half-maximal effect
How it was run: as §2

[15] = qHTS of pediatric cancer cell lines to identify multiple opportunities for drug repurposing: Primary screen for BT-37 cells (AID 1347094); details: BT-37 viability, CellTiter-Glo luminescence, 48 h; series mostly up to 57.3 µM
How it was run: as §2

[16] = qHTS of pediatric cancer cell lines to identify multiple opportunities for drug repurposing: Primary screen for NB-EBc1 cells (AID 1347095); details: NB-EBc1 neuroblastoma viability, CellTiter-Glo luminescence, 48 h; series mostly up to 46 µM; also: potency is read from the fitted curve at half-maximal effect
How it was run: as §2

[17] = qHTS of pediatric cancer cell lines to identify multiple opportunities for drug repurposing: Primary screen for NB1643 cells (AID 1347099); details: NB1643 neuroblastoma viability, CellTiter-Glo luminescence, 48 h; series mostly up to 46 µM; also: nearly all actives have a fitted effect of over 50% in size; also: potency is read from the fitted curve at half-maximal effect
How it was run: as §2

[18] = qHTS of pediatric cancer cell lines to identify multiple opportunities for drug repurposing: Confirmatory screen for NB1643 cells (AID 1347109); details: NB1643 neuroblastoma cell viability; series mostly up to 45.9 µM; also: nearly all actives have a fitted effect of over 45% in size; also: potency is read from the fitted curve at half-maximal effect
How it was run: as §1

[19] = qHTS of pediatric cancer cell lines to identify multiple opportunities for drug repurposing: Confirmatory screen for SK-N-MC cells (AID 1347111); details: SK-N-MC cell viability; series mostly up to 45.9 µM;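 also: cells exposed to compound for 48 h before the readout; nearly all actives have a fitted effect of over 70% in size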; also: potency is read from the fitted curve at half-maximal effect
How it was run: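 SK-N-MC cells at 500-1,000 cells/well in growth media were pre-incubated 5 h, then exposed to compounds at 11-point dilutions for 48 h at 37 degrees C, 5% CO2. Viability was read as CellTiter-Glo luminescence.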

[20] = qHTS of pediatric cancer cell lines to identify multiple opportunities for drug repurposing: Confirmatory screen for A673 cells (AID 1347110); details: A673 Ewing sarcoma cell viability; series mostly up to 45.9 µM; also: potency is read from the fitted curve at half-maximal effect; nearly all actives have a fitted effect of over 65% in size
How it was run: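 qHTS titration format: primary MIPE 0.78 nM-46 µM (11 pts), NPC 0.59 nM-46 µM; confirmation 11 pts. 48 h, CTG luminescence.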

Measured: Potency

CCOC(=O)C(C)(C)Oc1ccc(Cl)cc1
not listed: [15] | [16] | [17] | [18] | [19] | [20]
inactive: all other assays above

Clc1ccc2nsnc2c1NC1=NCCN1
active: [18] 26.1 µM
not listed: [2] | [20]
inactive: all other assays above

CN(Cc1cnc2nc(N)nc(N)c2n1)c1ccc(C(=O)N[C@@H](CCC(=O)O)C(=O)O)cc1
active: [1] 4.2 nM and 59 nM | [2] 0.003 µM | [16] 106 nM and 187 nM | [6] 0.0526 µM | [7] 6.2 nM | [9] 0.0098 µM | [10] 0.0106 µM | [20] 32.9 nM | [19] 36.9 nM
inactive: [3] | [4] | [5] | [8] | [11] | [13] | [14]

CN(C)CCOC(c1ccccc1)c1ccccc1
not listed: [2] | [9] | [17] | [18] | [19] | [20]
inactive: all other assays above

Clc1ccc(C(c2ccccc2Cl)C(Cl)Cl)cc1 (stereo unspecified)
inactive: [3] | [5] | [7] | [8] | [12] | [13] | [18]
active: [1] 23.5 µM | [2] 16.6 µM | [16] 21.1 µM and 18.7 µM | [4] 16.8 µM and 18.7 µM

CC[C@@]1(O)C(=O)OCc2c1cc1n(c2=O)Cc2cc3c(CN(C)C)c(O)ccc3nc2-1
active: [1] 26.6 nM and 118 nM | [2] 6.7 nM and 23.5 nM | [16] 47.3 nM and 26.4 nM | [4] 29.9 nM and 235 nM | [5] 344 nM and 1.71 µM | [17] 26.6 nM and 296 nM | [6] 47.3 nM and 41.8 nM | [7] 309 nM and 1.37 µM | [8] 473 nM and 1.48 µM | [9] 27.6 nM and 109 nM | [10] 2.66 µM and 4.69 µM | [11] 66.8 nM and 296 nM | [14] 2.11 µM and 2.64 µM | [18] 0.329 µM | [20] 131 nM | [19] 46.5 nM

COc1cc2c(c(OC)c1OC)-c1ccc(OC)c(=O)cc1[C@@H](NC(C)=O)CC2
inactive: [8] | [11] | [13]
active: [1] 0.0067 µM | [2] 4.2 nM and 1 nM | [16] 42.2 nM and 1 nM | [4] 5.3 nM and 1.32 µM | [7] 11 nM and 1 nM | [9] 4.9 nM and 1 nM | [14] 20.9 µM | [18] 0.0447 µM | [20] 31.6 nM | [19] 39.8 nM

COc1cc2nc(N3CCN(C(=O)c4ccco4)CC3)nc(N)c2cc1OC
active: [1] 14.8 µM | [2] 11.8 µM | [5] 27.1 µM | [17] 26.4 µM | [6] 14.8 µM | [7] 9530 nM | [10] 29.6 µM
inactive: [16] | [11] | [13] | [14]

O=C(c1ccc(OCCN2CCCCC2)cc1)c1c(-c2ccc(O)cc2)sc2cc(O)ccc12
active: [1] 10.6 µM and 18.7 µM | [2] 18.8 µM | [16] 20.9 µM | [4] 14.8 µM | [5] 13.7 µM | [6] 15 µM | [9] 27.6 µM and 24.3 µM | [10] 23.7 µM and 18.7 µM | [11] 26.6 µM and 18.7 µM | [20] 20800 nM | [19] 16500 nM
inactive: [3] | [13] | [14]

NC(CO)C(=O)NNCc1ccc(O)c(O)c1O (stereo unspecified)
active: [1] 23.5 µM
not listed: [6] | [10] | [15] | [17] | [18] | [19] | [20]
inactive: all other assays above

CCCCc1oc2ccccc2c1C(=O)c1cc(I)c(OCCN(CC)CC)c(I)c1
inactive: [12] | [13]
active: [1] 4.69 µM and 26.6 µM | [2] 1.18 µM and 13.3 µM | [16] 8.33 µM | [3] 7.43 µM | [4] 18.7 µM and 26.6 µM | [5] 8.57 µM and 21.7 µM | [6] 1.48 µM | [7] 4.32 µM and 21.9 µM | [8] 16.6 µM | [9] 5.44 µM and 11 µM | [10] 26.4 µM and 26.6 µM | [18] 44.7 µM | [20] 56200 nM | [19] 22400 nM

CCCNCC(O)COc1ccccc1C(=O)CCc1ccccc1 (stereo unspecified)
active: [5] 21.7 µM | [10] 33.2 µM
inactive: [1] | [15] | [16] | [3] | [4] | [11] | [12] | [13] | [14]

O=C(CCCN1CCC(O)(c2ccc(Cl)cc2)CC1)c1ccc(F)cc1
inactive: [1] | [2] | [16] | [3] | [4] | [8] | [9] | [11] | [12] | [13] | [14]

CCc1cccc2c3c([nH]c12)C(CC)(CC(=O)O)OCC3 (stereo unspecified)
not listed: [12] | [15] | [17] | [18] | [19] | [20]
inactive: all other assays above

COc1cc2nc(N3CCN(C(=O)C4COc5ccccc5O4)CC3)nc(N)c2cc1OC (stereo unspecified)
active: [1] 18.7 µM | [2] 29.6 µM | [5] 19.2 µM | [8] 26.4 µM | [9] 24.6 µM
inactive: [16] | [3] | [6] | [11] | [12] | [13] | [14]

CCN1CCCC1CNC(=O)c1cc(S(=O)(=O)CC)c(N)cc1OC (stereo unspecified)
not listed: [15] | [17] | [18] | [19] | [20]
inactive: all other assays above

COc1ccccc1N1CCN(CC(O)COc2cccc3ccccc23)CC1 (stereo unspecified)
active: [9] 15.5 µM
not listed: [4] | [5] | [14] | [15] | [18] | [19] | [20]
inactive: all other assays above

N[C@@H](Cc1c[nH]c2ccc(O)cc12)C(=O)O
not listed: [5] | [15] | [16] | [18] | [19] | [20]
inactive: all other assays above
